We go through 40 compounds from PubChem BioAssay (Tox21).

Results filed as inconclusive are left out. The source made the active and inactive calls. The call rests on the fitted dose curve; in most records, active means well fitted cell-killing curve with a large enough effect in the repeat runs; inconclusive means weak or mixed curves, or effect the other way; inactive means flat fitted curve, though single readings scatter.
On the % scale 0 is the no-effect control and ±100 the full control effect; potency means the concentration at half of the fitted maximal effect.

This assay in a line: qHTS assay to identify small molecule agonists of the sonic hedgehog signaling (Shh) pathway - cell viability counter screen (AID 1259366). Further: nearly all actives have a fitted effect of over 50% in size. The note with it: NIH/3T3 Gli1-Luc viability, CellTiter-Fluor, 24 h; series mostly up to 92.4 µM; viability change, negative = cytotoxic: at the top concentration. The source says:
National Center for Advancing Translational Sciences [NCATS]
NIH Chemical Genomics Center [NCGC]
U.S. Environmental Protection Agency [EPA]
National Institutes of Environmental Health Sciences [NIEHS]
National Toxicology Program [NTP]
U.S. Food and Drug Administration [FDA]
The sonic hedgehog (Shh) pathway is essential for normal embryonic development. Dysregulation of the Shh pathway can cause severe developmental defects in organs. Therefore chemicals that interfere with the pathway are potential developmental toxicants. A cell line designated 3T3Gli1-Luc (DMB/OARSA/CFSAN/FDA, Laurel, MD), a NIH/3T3 derived clone containing stably integrated Gli1-Luc reporter is used to detect chemical interference of the Shh pathway, by changes in the expression of the firefly Luc gene under the control of the Gli1 transcriptional response element. This cell line was used to screen Tox21 libraries for identifying and prioritizing the potential developmental toxicants that interfere Shh pathway. The cytotoxicity of the compounds was tested in parallel by measuring the cell viability using CellTiter-Fluor assay system (Promega, Madison, WI) in the same wells.
Tox21 Assay Protocol Summary:
3T3 Gli1-Luc cells were dispensed at 2,000 per well in 5uL of culture medium into white solid bottom 1536-well plates (Greiner Bio-One, Monroe, NC) using a Multidrop Combi (Thermo Scientific, Waltham, MA) dispenser. The assay plates were incubated at 37 C and 5% CO2 for 4hr, and then 23nL of compounds dissolved in DMSO and positive control were transferred using a Pintool station (Wako, San Diego, CA). The assay plates were incubated at 37C and 5% CO2 for 24hr. For viability read, after 23hr of compound treatment, 1uL of CellTiter-Fluor reagent (Promega Corporation, Madison, WI) was added to each well of the assay plates using Flying Reagent Dispenser (FRD, Aurora Discovery, San Diego, CA) and incubated the assay plates at 37C for 1hr. The fluorescence signal was quantified using a ViewLux plate reader (Perkin Elmer, Shelton, CT).
Regarding `S=C(SSSSSSC(=S)N1CCCCC1)N1CCCCC1`, the Potency was 5.35 µM (active). For `N[C@@H](CSSC[C@H](N)C(=O)O)C(=O)O`, the viability change, negative = cytotoxic was 13.4% [at 0.349 µM] (inactive).

For the compound `CCCCCCCOC(=O)c1ccc(O)cc1`, the “viability change, negative = cytotoxic” value is -11.1% (inactive).

For `CCCCCCCCC(C)=O`, the “viability change, negative = cytotoxic” value is -4.78% (inactive). With `Cc1cc(C)c(C=O)c(C)c1`, the “viability change, negative = cytotoxic” value is -2.46% (inactive). As to `CCc1cccc(CC)c1NC(=O)C(=O)O`, the “viability change, negative = cytotoxic” value is 3% (inactive). As to `O=S(=O)(O)CCCN1CCOCC1`, the “viability change, negative = cytotoxic” value is -4.55% (inactive). For `Cc1cc(Nc2ccc(O)cc2)ccc1N`, the Potency was 30.5 µM (active). `CO[Si](CCC1CCC2OC2C1)(OC)OC` (stereo not given): the “viability change, negative = cytotoxic” value is -6.82% (inactive).

For `O=C1OC(=O)c2cccc3cccc1c23`, the “viability change, negative = cytotoxic” value was -15.5% (inactive). Regarding `Cc1ccc2ccc3cccc4ccc1c2c34`, the “viability change, negative = cytotoxic” value was 9.74% (inactive). Take `Oc1cc2ccccc2cc1O`: the “viability change, negative = cytotoxic” value is -13.6% (inactive). On to `CCCCCCS`, for which the “viability change, negative = cytotoxic” value is -1.02% (inactive). Turning to `CCCCCCCC/C=C/CCCOC(C)=O`, the “viability change, negative = cytotoxic” value is 4.2% (inactive). Take `COC(=O)CC#N`: the “viability change, negative = cytotoxic” value is -3.67% (inactive). Take `O=C(c1ccccc1)c1cc(Cl)ccc1O`: the “viability change, negative = cytotoxic” value is -22.6% (inactive). Take `CC(=O)Nc1ccc(O)cc1`: the Potency result was “inactive”.

For `CN(Cc1cc(Br)cc(Br)c1N)C1CCCCC1`, the “viability change, negative = cytotoxic” value is 5.41% [at 42.5 µM] (inactive). `CC(C)C(=O)OCc1ccccc1`: the “viability change, negative = cytotoxic” value is 5.49% (inactive). As to `CC(C)=CCCC(C)CCOC(=O)C(C)C` (stereo not given), the “viability change, negative = cytotoxic” value is 1.75% (inactive).

Take `Cc1oc(-c2ccccc2)nc1CCOc1ccc(C[C@H](Nc2ccccc2C(=O)c2ccccc2)C(=O)O)cc1`: the Potency was 43.3 µM (active). On to `C=CC(=O)OCCN(CC)CC`, for which the “viability change, negative = cytotoxic” value is 2.06% (inactive). Turning to `CCCCNc1c(C(=O)OCC)c(C)nc2c1cnn2CC`, the “viability change, negative = cytotoxic” value is -15.4% [at 42.5 µM] (inactive). On the same count and under the same terms, the same measure for `CC(=O)C=O`: -3.77% (inactive).

As for `C=CC(C)C#N` (stereo not given), the “viability change, negative = cytotoxic” value is -3.24% (inactive). As to `CC(C)CCOCCC(C)C`, the “viability change, negative = cytotoxic” value is -3.86% (inactive). As to `C1CC(COCC2CO2)CCC1COCC1CO1` (stereo not given), the “viability change, negative = cytotoxic” value is -21.6% (inactive). Take `CCc1c(Br)c(Br)c(Br)c(Br)c1Br`: the “viability change, negative = cytotoxic” value was -2.23% (inactive). With `CCOC(=O)CN`, the “viability change, negative = cytotoxic” value is -4.12% (inactive). In the case of `CN1CN(C)CN(C)C1`, the “viability change, negative = cytotoxic” value was 2.39% (inactive). With `CCCCCCC(C)OC(=O)COc1nc(F)c(Cl)c(N)c1Cl` (stereo not given), the “viability change, negative = cytotoxic” value is -23.1% (inactive). Take `CN(C)CCOC(c1ccccc1)c1ccccc1` (tested in a mixture with another compound): the “viability change, negative = cytotoxic” value is -4.89% (inactive). For `CCc1cccc(C)c1`, the “viability change, negative = cytotoxic” value was 2.89% (inactive). `COc1cccc(OC)c1O`: the “viability change, negative = cytotoxic” value is -3.96% (inactive). For `CCCCCCCC(OC)OC`, the “viability change, negative = cytotoxic” value is 1.9% [at 42.5 µM] (inactive). Same read-out and setting: the value for `Cc1cccc(C)n1` was 0.324% (inactive).

On to `CCC1(c2cnc[nH]2)Cc2ccccc2C1`, for which the “viability change, negative = cytotoxic” value is -8.39% [at 42.5 µM] (inactive). For `CCCCCCCCCCCC(=O)N(CC)CC`, the “viability change, negative = cytotoxic” value is 0.12% (inactive). On the same count and under the same terms, the same measure for `O=C1OC(OC(=O)c2cccnc2Nc2cccc(C(F)(F)F)c2)c2ccccc21` (stereo not given): 1.08% [at 42.5 µM] (inactive). Consider `Cc1cccc(N(C)C)c1`, for which the “viability change, negative = cytotoxic” value is 0.151% (inactive).
